Data as given in PubChem BioAssay (Tox21).
Results filed as inconclusive are left out. A call without a number means that no potency is given here. The source made the active and inactive calls. The call rests on the fitted dose curve.

molecular target: 5-hydroxytryptamine receptor 2A (Homo sapiens) (UniProt P28223); assay: 5-hydroxytryptamine receptor 2A (HTR2A) small molecule agonists, cell-based qHTS assay (AID 1963587); details: HTR2A-CHO cells, calcium flux fluorescence, agonist mode; series mostly up to 76.8 µM; further: nearly all actives have a fitted effect of over 30% in size
Excerpt: National Center for Advancing Translational Sciences [NCATS]
Division of Preclinical Innovation [DPI]
U.S. Environmental Protection Agency [EPA]
National Institutes of Environmental Health Sciences [NIEHS]
National Toxicology Program [NTP]
U.S. Food and Drug Administration [FDA]
The HTR2A receptor is a subtype of the 5-HT2 receptor that belongs to the serotonin receptor family and is a G protein-coupled receptor (GPCR). The HTR2A-CHO cell line stably expressing human 5-hydroxytryptamine receptor 2A (HTR2A) can be used for screening agonists of interactions between 5-HT2 and its ligands. The HTR2A-CHO calcium flux assay is a homogeneous fluorescence-based assay for detecting the intracellular calcium level using FDSS kinetic plate reader system.
HTR2A-CHO cells were dispensed at 2000 cells/3uL/well in 1536-well black-clear bottom plates using a Multidrop Dispenser. After the assay plates were incubated at a 37 C/5% CO2 incubator for 18 h, 3 uL of Dye Loading Buffer was transferred to the assay plate by a Flying Reagent Dispenser. The assay plates were incubated at 37 C for 1h. For agonist mode, 23 nL of compounds dissolved in DMSO, positive controls or DMSO only was transferred to the assay plate by a pin tool. The fluorescence intensity in the plates was measured using FDSS 7000EX kinetic plate reader for 2 min at 1 sec intervals.
Potency means the concentration at half of the fitted maximal effect.

5-hydroxytryptamine receptor 2A (Homo sapiens), sequence (P28223 whole entry, looked up): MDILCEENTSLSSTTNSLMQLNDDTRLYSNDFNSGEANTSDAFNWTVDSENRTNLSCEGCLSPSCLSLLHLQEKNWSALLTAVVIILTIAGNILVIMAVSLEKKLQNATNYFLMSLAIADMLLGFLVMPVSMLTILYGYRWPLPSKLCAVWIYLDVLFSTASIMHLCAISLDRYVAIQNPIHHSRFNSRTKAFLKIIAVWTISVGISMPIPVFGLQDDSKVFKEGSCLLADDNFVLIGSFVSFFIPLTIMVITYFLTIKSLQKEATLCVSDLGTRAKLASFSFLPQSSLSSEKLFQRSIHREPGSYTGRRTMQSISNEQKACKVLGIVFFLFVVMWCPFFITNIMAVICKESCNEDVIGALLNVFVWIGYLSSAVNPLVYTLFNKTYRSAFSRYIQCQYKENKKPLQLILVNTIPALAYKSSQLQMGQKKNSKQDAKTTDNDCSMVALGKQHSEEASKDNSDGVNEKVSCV

Row | Structure (SMILES) | Potency
1 | O=C=NCC1CCCC(CN=C=O)C1 (stereo not given) | inactive
2 | O=CC=C(c1ccccc1)c1ccccc1 | inactive
3 | O=CNc1ccccc1 | inactive
4 | CCCCCCCCCCCC(=O)OCC | inactive
5 | CC(=O)/C(C)=C/C1C(C)=CCCC1(C)C (stereo not given) | inactive
6 | CNc1ccc([N+](=O)[O-])cc1 | inactive
7 | O=C1CCCCCN1SSN1CCCCCC1=O | inactive
8 | CC/C=C\CCOC(C)OCC (stereo not given) | inactive
9 | O=C(Nc1ccc(Oc2ccc(Cl)cc2)c(Cl)c1)c1cc(I)cc(I)c1O | inactive
10 | COc1cc(C(C)(C)C)c(O)c(C(C)(C)C)c1 | inactive
11 | CC(=O)OC/C=C(/C)CCC=C(C)C | inactive
12 | Cc1cc(CCN2CCN(c3nsc4ccccc34)CC2)cc2c1NC(=O)CC2(C)C | inactive
13 | CC/C=C\CCCCCO | inactive
14 | CC[N+](CC)(CC)CCOc1ccc(/C=C/c2ccccc2)cc1 | inactive
15 | CC(=O)NCCCS(=O)(=O)O | 18.9 µM (active)
16 | Clc1nc2ccccc2nc1Cl | inactive
17 | CCCCCCCC/C=C\CCCCCCCC(=O)NCc1ccc(O)c(OC)c1 | inactive
18 | Cc1cc(O)c2c(O)c3c(O)cccc3cc2c1 | inactive
19 | Cc1c(C(=O)NN2CCCCC2)nn(-c2ccc(Cl)cc2Cl)c1-c1ccc(Cl)cc1 | inactive
20 | FC(F)(Cl)C(F)(Cl)Cl | inactive

Row | Structure (SMILES) | Potency
21 | CN1CCC(Nc2ncc3ncnc(Nc4ccc(F)c(Cl)c4)c3n2)CC1 | inactive
22 | NC(=O)c1c(Cl)cccc1Cl | inactive
23 | Cc1cc(Nc2ccc(O)cc2)ccc1N | inactive
24 | C=C[C@](C)(O)CC[C@@H]1[C@@]2(C)CCCC(C)(C)[C@@H]2CC[C@@]1(C)O | inactive
25 | CCOC(=O)c1ccc(C#Cc2ccc3c(c2)C(C)(C)CCS3)nc1 | inactive
26 | Nc1cccc([N+](=O)[O-])c1 | inactive
27 | COC(C)(C)CC(C)=O | inactive
28 | Oc1cccc(Nc2ccccc2)c1 | inactive
29 | CCO[Si](CC(C)C)(OCC)OCC | inactive
30 | C=CCN(CC=C)CC=C | inactive
31 | O=C(Cl)c1cccc([N+](=O)[O-])c1 | inactive
32 | CCCCCCC1CCC(=O)O1 (stereo not given) | inactive
33 | CC1=CC(=O)CCC1 | inactive
34 | CCn1nc(C(=O)O)c(=O)c2cc3c(cc21)OCO3 | inactive
35 | NC(=O)c1ccccc1 | inactive
36 | O=[N+]([O-])c1cccc(S(=O)(=O)O)c1 | inactive
37 | C=CC(C)(CCC=C(C)C)OC(=O)CC(C)C (stereo not given) | inactive
38 | CCOC(=O)C(C)Oc1ccc(Oc2nc3ccc(Cl)cc3o2)cc1 (stereo not given) | inactive
39 | O=C(/C=C/c1ccc([N+](=O)[O-])cc1)c1ccccc1 | inactive
40 | CC(C)Cc1ccc(CC(=O)O)cc1 | inactive
